Source: PubChem BioAssay AID1578 (Sanford-Burnham Center for Chemical Genomics, 2009)
Out of some 290,000 compounds screened, about 3,000 (1%) were called active. What follows is part of a selection rich in actives, with near analogues and random picks from the rest. Values without a mark were called inactive. No stated cut-off is given here; in the data, active means inhibition mostly above about 36% (no sharp cut-off); inactive means mostly below about 34%.

test: inhibition of NOD1-driven NF-kB reporter – cell-based, luminescence, uHTS, primary screen (AID 1578); settings: NOD1-driven NF-kB luciferase reporter cells, at 4 µM, active compounds read high;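 further: HEK-293T reporter cells stimulated with the NOD1 agonist gamma-tri-DAP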

| SMILES | inhibition |
| --- | --- |
| COc1ccc(OC)c2c1C(=O)C(Cl)=C(Cl)C2=O | 93.8% (active) |
| Cc1cccc(C(=O)C2CCN(S(=O)(=O)c3cccc(C(=O)O)c3)CC2)c1 | 12.2% |
| CCCc1cc(NCCCO)n2c(nc3ccccc32)c1C#N | -0.5% |
| CCN(CC)CCNC1=CC(=O)OC12CCCCC2 | -19.3% |
| Cc1cc(C(=O)COC(=O)c2ccccc2O)c(C)n1Cc1cccs1 | 99.2% (active) |
| Cc1oc2c(Cl)c(Cl)c(O)c(CN(C)C)c2c1C(=O)c1ccc(Cl)cc1 | 65.8% (active) |
| Cc1ccc2c(c1)N(S(=O)(=O)c1cc(-c3onc(C)c3C)ccc1C)CCO2 | 29.7% |
| O=C(NNc1nc2c(F)cc(F)cc2s1)c1ccccc1 | -5.8% |
| O=C(NCc1ccccc1)C1COc2ccccc2O1 (configuration not stated) | -48.6% |
| O=C(Nc1ccc(S(=O)(=O)Nc2ccccc2)cc1)c1ccc(CN2CCOCC2)cc1 | 76.1% (active) |
| COc1ccc2c(c1)c1nc3n(c(=O)c1n2CC(=O)Nc1cc(C)[nH]n1)CCS3 | 63.4% (active) |
| COc1cc(NC(=O)CSc2nnc(-c3cc(C)on3)o2)cc(OC)c1 | 9.9% |
| O=C(/C=C/c1ccccc1)Nc1cc(C(=O)O)cc(C(=O)O)c1 | -46.3% |
| O=S(=O)(/N=C(\Sc1ccc(Cl)cc1)c1ccccc1)c1ccccc1 | 3.3% |
| C/C(O)=c1/ccc2cccc3nc(C)nc1c23 | -3.6% |
| COc1ccc(CCCC(=O)Nc2ccc(F)cc2)cc1 | 11.5% |
| O=C(Nc1cccc(NC(=O)c2cncc(Br)c2)c1)c1cncc(Br)c1 | -16.9% |
| COc1cccc(CN2CCN(C3CCOCC3)CC2CCO)c1 (configuration not stated) | 2.6% |
| COc1cc(/C=N/n2nnnc2Nc2ccccc2)cc(OC)c1OC | -36.9% |
| COC(=O)c1ccc(CNC(=O)N2CCN(S(=O)(=O)c3ccc(C)cc3)CC2)cc1 | -19.3% |
| CCN1CCN(CCCNC(=O)C2c3ccccc3C(=O)N(C)C2c2ccc(OC)cc2)CC1 (configuration not stated) | -21.6% |
| O=C(c1ccc(Cn2c(=O)[nH]c3ccccc3c2=O)cc1)N1CCN(c2ccccn2)CC1 | -8.3% |
| COc1ccc(S(=O)Cc2ccc(C(=O)NCc3cccc(OC)c3)o2)cc1 (configuration not stated) | -16.8% |
| O=C(c1cc2cc(Cl)ccc2o1)N1CCCC1 | -13% |
| CC1CN(CCc2ccccc2)c2nc3c(c(=O)n(C)c(=O)n3C)n2C1 (configuration not stated) | -12.5% |

| SMILES | inhibition |
| --- | --- |
| O=C(c1cccc2c1-c1ccccc1/C2=N/O)N1CCCCC1 | 66.9% (active) |
| Cn1nnc(NC(=O)c2ccc([N+](=O)[O-])cc2Cl)n1 | 11.3% |
| COc1ccccc1NC(=O)Cn1cnc2c(nc3n2CCCCC3)c1=O | -24.1% |
| CCn1c(SCC(=O)N2CCCc3ccccc32)nc2ccccc2c1=O | -37.5% |
| Cc1cc(-c2nc3cccnc3s2)ccc1NS(=O)(=O)c1ccc2c(c1)OCCO2 | -4% |
| CC(=O)N/C(N)=N/c1nc2cc(C)ccc2o1 | -10.1% |
| Cc1ccc(C2=Nn3c(COc4ccc(Cl)cc4)nnc3SC2CC(=O)O)cc1 (configuration not stated) | 3.6% |
| O=C(c1ccc(-c2ccccc2)cc1)N1CCN(c2nc3ccccc3o2)CC1 | 35.5% (active) |
| CCOC(=O)Cc1csc(SC(C)C(=O)NCC(=O)Nc2ccc(F)c(F)c2F)n1 (configuration not stated) | -36.3% |
| CCCN1C(=O)/C(=C/c2nc3ccccc3c(=O)[nH]2)c2ccccc21 | -6.3% |
| COc1ccc(/C=C/c2n[nH]c(=O)c(C#N)c2C)cc1 | 84.3% (active) |
| O=C(c1cc2ccccc2oc1=O)N(Cc1ccccc1)Cc1ccc2c(c1)OCO2 | 50.1% (active) |
| CCCCN(C)S(=O)(=O)c1cc2c3c(c1)CCC(=O)N3CCC2 | -4.1% |
| CCCCNC(=S)N(C)/N=C/c1ccc(F)cc1 | 100% (active) |
| O=C(CCCCC(=O)NCCCc1ccccc1)NCCCc1ccccc1 | -23.1% |
| Clc1ccc(-c2nn3c(-c4ccncc4)nnc3s2)c(Cl)c1 | 59% (active) |
| COc1ccc2[nH]c(=O)c(CNc3ccccc3C)cc2c1 | -10.6% |
| COCCNC(=O)/C(C#N)=C/C=C/c1ccccc1 | -4.8% |
| CC(C)NC(=O)CSc1nnc(-c2ccc3ncccc3c2)n1C | -3.6% |
| O=C(N/N=C/c1cccc2nccnc12)c1ccccc1O | 6% |
| NC(N)=NC(=S)Nc1ccc(Cl)cc1 | -15.3% |
| CN1CCN(c2ccc(-c3ccc4ccccc4n3)cc2)CC1 | 90.2% (active) |
| Cc1cc(C)nc(Nc2cccc(Cl)c2)n1 | -14.1% |
| CC1Cc2ccccc2N1CC(=O)Nc1ccc(S(=O)(=O)N(C)C)cc1 (configuration not stated) | -7.7% |
| COc1ccc(C2N3CC4(C)CN2CC(C)(C3)C4=O)cc1OC (configuration not stated) | -7.8% |

| SMILES | inhibition |
| --- | --- |
| Cc1[nH][nH]c(=O)c1/C=N/N1CCOCC1 | -39.8% |
| O=C(/C=C/c1ccc(OCCCF)cc1)Nc1ccnc(-c2ccncc2)n1 | 89.5% (active) |
| COCCC(=O)N1CCC(Oc2ccc(C(=O)N3C[C@H]4CC[C@H]3C4)cc2)CC1 | -33% |
| CC1=C(C(=O)OCc2ccccc2)C(c2cccc([N+](=O)[O-])c2)NC(=O)N1 (configuration not stated) | 13.3% |
| COc1ccccc1-c1cnnc(N/N=C/c2ccc(-c3cccc(Br)c3)o2)n1 | 52.2% (active) |
| N#C/C(=N\Nc1ccc(Cl)cc1)C(=O)c1ccccc1 | 66.9% |
| CC(OC(=O)c1ccco1)C(=O)Nc1ccc(Cl)cn1 (configuration not stated) | -26.7% |
| O=C(O)c1ccc(-c2nc3ccccc3[nH]2)cc1 | -38.1% |
| COc1ccc(CN(C)S(=O)(=O)c2nnc(NC(=O)c3cccc(OC)c3)s2)cc1 | 7.1% |
| Cc1ccc(Cl)cc1N1CCN(S(=O)(=O)c2ccc3[nH]c(=O)ccc3c2)CC1 | 5.1% |
| CCN1C(=O)/C(=C/N(C)c2ccccc2)OC1=S | -15.3% |
| CCOC(=O)C(CCc1nnc(N)s1)C(=O)OCC | -16.9% |
| CCC(=O)Nc1ccc(Cl)c(NC(=O)c2c(OC)cccc2OC)c1 | 7% |
| O=Cc1c(NCCN2CCCC2)c2ccccc2[nH]c1=O | 0.2% |
| NC(=O)c1cc(-c2csc(NCCc3ccccc3)n2)ccc1O | -52.8% |
| O=C(Nc1ccc(C(=O)N2CCCC2)cc1)c1ccc(F)cc1Cl | -14% |
| COc1ccc(/C=C/C(=O)C(C(N)=O)=C2SCCS2)cc1 | -16.2% |
| CC1(C)CC(N2CCN(c3ccccc3)CC2)=CC(=[N+]2CCCC2)C1 | 55% |
| CN(C)c1ccc(/C=C2\C(=N)N3N=C(CC(=O)N4CCCC4)SC3=NC2=O)cc1Br | -16.4% |
| CCN1CCN(CCOCCOc2ccccc2-c2ccccc2)CC1 | -24.4% |
| Cc1noc2ncnc(N3CCCC3)c12 | -13.8% |
| Nc1ccc(Br)cc1C(NCC(=O)O)c1ccccc1 (configuration not stated) | -19% |
| COC1(OC)C(/C=C/c2ccc(Cl)cc2)C(C#N)(C#N)C1(OC)OC (configuration not stated) | 62.6% (active) |
| Cc1cnc(NC(=O)c2nn(C)cc2[N+](=O)[O-])s1 | 24.8% |
| O=[N+]([O-])c1cc(S(=O)(=O)N2CCCC2)ccc1N/N=C1/CCCc2ccccc21 | 13.3% |

| SMILES | inhibition |
| --- | --- |
| COc1ccc(/C=C2\COc3ccccc3C2=O)c(OC)c1 | -27.3% |
| CC1CCN(C(=O)COc2cccc3c2CCN(Cc2ccccc2)C3=O)CC1 | -16% |
| C=CCO/N=C/C1C(=O)CC(C)(C)CC1=O | -25.9% |
| COc1ccc(/C=C/C(=O)Nc2ccc3nc4n(c(=O)c3c2)CCCC4)cc1OC | -31.1% |
| COCCN1CCN(C(=O)C2CCC(=O)N(Cc3ccccc3F)C2)CC1 (configuration not stated) | -13.9% |
| CCOC(=O)c1cnn(-c2ccccc2)c1-n1cccc1C(=O)C(=O)N(C)C | -12.4% |
| CCCCCn1c(C)c2c(OCC)cccc(=O)c2c1C | -1% |
| O=C(NC(=S)Nc1cccc2cnccc12)c1ccccc1 | 80.9% (active) |
| COc1ccc(C)cc1N(C(=O)c1ccc(C#N)cc1)C1=NC(C)(C)CS1 | -8.3% |
| O=S(=O)(Nc1ccc(N=Nc2ccc(O)c3ccccc23)cc1)c1ccccc1 | 13% |
| Cc1nc(Cl)c(C(=O)NCc2ccccc2)c(C)c1[N+](=O)[O-] | -6.1% |
| COc1cccc(/C=N/c2oc(-c3ccccc3)cc2C#N)c1O | -11% |
| NC(=O)Nc1ccc(Cl)cc1 | 0.2% |
| Cc1c(NC(=S)NC(=O)CC(C)C)c(=O)n(-c2ccccc2)n1C | -31.4% |
| O=C(CSCCSCC(=O)c1ccco1)c1ccco1 | -26.9% |
| COc1cc(SC)ccc1C(=O)OC1CCOC1=O (configuration not stated) | 7.7% |
| CN(C)C(CNC(=O)/C=C/c1cccc(Cl)c1)c1ccccc1 (configuration not stated) | -22.7% |
| CCCOc1ccc(N2C(=O)CC(N(Cc3ccco3)C(=O)CC)C2=O)cc1 (configuration not stated) | -3.4% |
| CCN1CCN(C(c2cccs2)C(C)NC(=O)c2ccco2)CC1 (configuration not stated) | 5.5% |
| O=C(Nc1ccc(NS(=O)(=O)c2ccccc2)cc1)c1cccnc1 | -23.8% |
| CCOc1ccc2nc(SCC#N)c(C#N)cc2c1 | 68.2% (active) |
| CC(=O)c1ccc(N2CCN(C(=O)CN(C)S(=O)(=O)c3cnc[nH]3)CC2)cc1 | -22.7% |
